# Unmarked numbers belong to inactive results. Records with an inconclusive call do not appear. Entries that show only a call come without a potency. The source made the active and inactive calls. Unless noted, calls come from the whole dose curve.
# Tests used:
# [1] = Nuclear factor erythroid 2-related factor 2/antioxidant responsive element (Nrf2/ARE) small molecule agonists: qHTS cell viability counter screen in human keratinocytes (AID 1919968; active = well fitted curve in the direction sought with a large enough effect in the repeat runs; an effect the other way counts as inactive or inconclusive; note: nearly all actives have a fitted effect of over 55% in size; note: potency is the fitted concentration of half-maximal effect)
# Procedure, shortened: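 Fluorescence read-out from CellTiter-Fluor after 1 h at 37 C. Wells held HaCaT-derived ARE-luciferase reporter cells (1,500/well) treated 23 h with DMSO-dissolved compounds. Run in the same wells as the luciferase agonist read.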
# [2] = Nuclear factor erythroid 2-related factor 2/antioxidant responsive element (Nrf2/ARE) small molecule agonists: luciferase reporter gene qHTS assay in human keratinocytes (AID 1919969); note: nearly all actives have a fitted effect of over 35% in size; note: potency is the fitted concentration of half-maximal effect
# [3] = biological target: KiSS-1 receptor (Homo sapiens) (UniProt Q969F8); test: Human kisspeptin (KISS1R) small molecule agonists, calcium flux assay in KISS1R-HEK293 cells (AID 1920064; active = well fitted curve in the direction sought with a large enough effect in the repeat runs; an effect the other way counts as inactive or inconclusive)
# Procedure, shortened: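 Calcium flux read-out: kinetic fluorescence at Ex/Em=480/540, 1 s intervals over 3 min, after pin-tool compound addition to dye-loaded KISS1R-HEK293 cells. Fifteen concentrations, triplicates.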
# [4] = G protein-coupled receptor (GPCR) small molecule agonists, calcium flux assay: HEK293 wild type cell line counter screen (AID 1920065)
# Procedure, shortened: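 Agonist mode; 18 h seeding at 37 C, 1 h dye load at 37 C; compounds pinned from DMSO, ATP as positive control; kinetic fluorescence 480/540 nm, 3 min, 1 s reads; 15 concentrations, triplicate.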
# [5] = p53 small molecule agonists, cell-based qHTS assay with human liver microsomes (AID 1963577)
# Procedure, shortened: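 Fluorescence of the beta-lactamase reporter in p53RE-bla cells, detected with LiveBLAzer substrate (2 h, room temperature, dark), served as the read-out after 16 h compound exposure at 37 C with human liver microsomes and NADPH, each 0.5 mg/mL final.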
# [6] = p53 small molecule agonists, cell-based qHTS assay with rat liver microsomes (AID 1963578)
# Procedure, shortened: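 Cells carrying a p53 response element–beta-lactamase reporter were plated and rested 5 h, then dosed with compound in DMSO plus rat liver microsomes and NADPH, each at 0.5 mg/mL final. After 16 h at 37 C, LiveBLAzer substrate was added for 2 h.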
# [7] = p53 small molecule agonists, cell-based qHTS assay with human liver microsomes: qHTS cell viability counter screen (AID 1963579); note: nearly all actives have a fitted effect of over 45% in size
# Procedure, shortened: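 Cytotoxicity counter screen: p53RE-bla, 4,000 cells/well; 5 h settle, 37 C/5% CO2; cpd + HLM 0.5 mg/mL + NADPH 0.5 mg/mL (final); 16 h, 37 C; CellTiter-Glo, 30 min RT, luminescence.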
# [8] = p53 small molecule agonists, cell-based qHTS assay with rat liver microsomes: qHTS cell viability counter screen (AID 1963580); note: nearly all actives have a fitted effect of over 45% in size
# Procedure, shortened: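 Rat liver microsome (0.5 mg/mL final) and NADPH (0.5 mg/mL final) co-incubation with compounds for 16 h at 37 C on HCT-116 p53RE-bla cells; cytotoxicity taken from intracellular ATP luminescence.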
# [9] = p53 small molecule agonists, cell-based qHTS assay: qHTS cell viability counter screen (AID 1963581); note: nearly all actives have a fitted effect of over 45% in size; note: potency is the fitted concentration of half-maximal effect
# Procedure, shortened: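 Cytotoxicity read-out: ATP-based luminescence (CellTiter-Glo, 30 min RT) measured in the same wells as the p53 reporter assay, HCT-116 p53RE-bla cells, 16 h compound exposure at 37 C.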
# [10] = p53 small molecule agonists, cell-based qHTS assay (AID 1963582; active = well fitted activation curve with a large enough effect in the signal ratio in the repeat runs, not every such curve was filed as active; the % refers to the signal ratio)
# Procedure, shortened: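 Fluorescence intensity read-out of a beta-lactamase reporter under a p53 response element. Cells were exposed to DMSO-dissolved compounds for 16 h at 37 C, then developed with FRET substrate for 2 h at RT.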
# [11] = cAMP Responsive Elements (CRE) small molecule agonists, cell-based qHTS assay (AID 1963590)
# Procedure, shortened: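 Beta-lactamase reporter readout: LiveBLAzer B/G FRET substrate, 2 h at room temperature, added after 3 h compound treatment of CRE-bla HEK 293T cells at 37 C/5% CO2.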
# [12] = cAMP Responsive Elements (CRE) small molecule antagonists, cell-based qHTS assay (AID 1963591; active = well fitted inhibition curve with a large enough effect in the signal ratio in the repeat runs, not every such curve was filed as active; the % refers to the signal ratio; note: potency is the fitted concentration of half-maximal effect)
# Procedure, shortened: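 HEK293T CRE-bla; 18 h preincubation; compound pin-transfer; NKH477 0.25 uM final, 3 h, 37 C; LiveBLAzer FRET substrate 2 h RT.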
# [13] = biological target: Beta-2 adrenergic receptor (Homo sapiens) (UniProt P07550); test: Adrenergic beta2 receptor (ADRB2) small molecule antagonists, cell-based qHTS assay (AID 1963592); note: nearly all actives have a fitted effect of over 50% in size; note: potency is the fitted concentration of half-maximal effect
# Procedure, shortened: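 Assay format: CHO-ADRB2 cells, 18-20hr seeding at 37C/5% CO2, then compound plus 1nM isoproterenol agonist mix for 0.5hr RT. Homogeneous time-resolved fluorescence cAMP detection after 1hr, expressed as 665/615 nm ratio.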
# [14] = biological target: Beta-2 adrenergic receptor (Homo sapiens) (UniProt P07550); test: Adrenergic beta2 receptor (ADRB2) small molecule agonists, cell-based qHTS assay (AID 1963593);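 note: CHO cells stably overexpressing human ADRB2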
# Procedure, shortened: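 CHO cells stably over-expressing ADRB2 were plated overnight at 37C, then dosed with compounds plus a stimulation mix containing 100uM IBMX and 25uM Ro-20-1724 for 0.5hr at room temperature. cAMP was measured by HTRF competition, 1hr.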
# [15] = biological target: D(2) dopamine receptor (Homo sapiens) (UniProt P14416); test: Dopamine D2 receptor (DRD2) small molecule agonists, cell-based qHTS assay (AID 1963594); note: nearly all actives have a fitted effect of over 35% in size
# Procedure, shortened: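 cAMP accumulation in DRD2-HEK293 cells measured by HTRF after 1 h detection; compounds added 10 min before NKH477 (200nM […]) forskolin-analogue stimulation, 30 min at room temperature, with Ro20-1724 present at 0.1 mM final.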
# [16] = biological target: D(2) dopamine receptor (Homo sapiens) (UniProt P14416); test: Dopamine D2 receptor (DRD2) small molecule antagonists, cell-based qHTS assay (AID 1963595; active = well fitted inhibition curve with a large enough effect in the signal ratio in the repeat runs, with a control signal flat; the % refers to the signal ratio; note: potency is the fitted concentration of half-maximal effect)
# Procedure, shortened: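 HEK293 cells stably expressing DRD2, preincubated with 0.1 mM Ro20-1724 and compounds 10 min, were stimulated with 200 nM NKH477 plus 12 nM quinpirole for 30 min at room temperature; cAMP measured by HTRF (665/620 nm).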
# [17] = biological target: 5-hydroxytryptamine receptor 2A (Homo sapiens) (UniProt P28223); test: 5-hydroxytryptamine receptor 2A (HTR2A) small molecule agonists, cell-based qHTS assay (AID 1963587); note: nearly all actives have a fitted effect of over 30% in size; note: potency is the fitted concentration of half-maximal effect
# Procedure, shortened: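 Kinetic calcium-flux fluorescence (2 min, 1 sec intervals) after compound addition in agonist mode. HTR2A-CHO cells were cultured 18 h, then dye-loaded 1 h at 37 C.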
# [18] = biological target: Muscarinic acetylcholine receptor M1 (Homo sapiens) (UniProt P11229); test: Cholinergic receptor muscarinic 1 (CHRM1) small molecule antagonists, cell-based qHTS assay (AID 1963588); note: nearly all actives have a fitted effect of over 40% in size; note: potency is the fitted concentration of half-maximal effect
# Procedure, shortened: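 Compounds were tested at 15 concentrations in three independent runs. Dye-loaded CHRM1-CHO cells were exposed 5 min at room temperature before stimulation by acetylcholine added at 50nM. Intracellular calcium was read kinetically on FDSS for 3 min.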
# [19] = biological target: Muscarinic acetylcholine receptor M1 (Homo sapiens) (UniProt P11229); test: Cholinergic receptor muscarinic 1 (CHRM1) small molecule agonists, cell-based qHTS assay (AID 1963589); note: nearly all actives have a fitted effect of over 35% in size
# Procedure, shortened: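 Calcium flux read-out: kinetic fluorescence at 1 sec intervals after pin-tool compound addition to dye-loaded CHRM1-CHO cells (human M1). Agonist mode; 15 concentrations tested in triplicate independent runs.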
# [20] = biological target: 5-hydroxytryptamine receptor 2A (Homo sapiens) (UniProt P28223); test: 5-hydroxytryptamine receptor 2A (HTR2A) small molecule antagonists, cell-based qHTS assay (AID 1963586); note: nearly all actives have a fitted effect of over 45% in size; note: potency is the fitted concentration of half-maximal effect
# Procedure, shortened: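 CHO cells stably expressing human HTR2A were plated for 18 h at 37 C, then loaded with calcium dye for 1 h. Compounds were preincubated 5 min at room temperature before DOI (4 nM solution) was added. Kinetic fluorescence was read for 3 min.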
# Sequence of D(2) dopamine receptor (Homo sapiens) (P14416 whole entry, looked up): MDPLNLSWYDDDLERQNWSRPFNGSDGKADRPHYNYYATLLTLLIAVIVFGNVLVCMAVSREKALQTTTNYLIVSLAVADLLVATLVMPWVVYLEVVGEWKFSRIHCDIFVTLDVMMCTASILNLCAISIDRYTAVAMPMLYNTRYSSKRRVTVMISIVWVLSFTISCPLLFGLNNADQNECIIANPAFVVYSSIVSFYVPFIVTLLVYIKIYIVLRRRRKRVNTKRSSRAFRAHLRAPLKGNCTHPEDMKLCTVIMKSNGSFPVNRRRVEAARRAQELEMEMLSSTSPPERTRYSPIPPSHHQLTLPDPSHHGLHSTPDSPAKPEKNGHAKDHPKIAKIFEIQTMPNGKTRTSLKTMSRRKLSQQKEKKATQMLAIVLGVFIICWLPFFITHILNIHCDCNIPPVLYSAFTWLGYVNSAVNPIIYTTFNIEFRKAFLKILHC
# Sequence of KiSS-1 receptor (Homo sapiens) (Q969F8 whole entry, looked up): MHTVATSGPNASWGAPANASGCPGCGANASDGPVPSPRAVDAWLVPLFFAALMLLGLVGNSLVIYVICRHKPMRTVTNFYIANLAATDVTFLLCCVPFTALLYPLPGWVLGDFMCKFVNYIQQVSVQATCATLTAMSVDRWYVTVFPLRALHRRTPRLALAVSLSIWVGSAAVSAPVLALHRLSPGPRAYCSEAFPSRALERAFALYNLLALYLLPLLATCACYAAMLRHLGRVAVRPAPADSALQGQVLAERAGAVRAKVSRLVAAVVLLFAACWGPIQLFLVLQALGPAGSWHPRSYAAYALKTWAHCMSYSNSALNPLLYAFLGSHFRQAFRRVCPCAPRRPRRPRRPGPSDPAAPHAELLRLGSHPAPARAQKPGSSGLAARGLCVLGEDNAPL
# Sequence of Beta-2 adrenergic receptor (Homo sapiens) (P07550 whole entry, looked up): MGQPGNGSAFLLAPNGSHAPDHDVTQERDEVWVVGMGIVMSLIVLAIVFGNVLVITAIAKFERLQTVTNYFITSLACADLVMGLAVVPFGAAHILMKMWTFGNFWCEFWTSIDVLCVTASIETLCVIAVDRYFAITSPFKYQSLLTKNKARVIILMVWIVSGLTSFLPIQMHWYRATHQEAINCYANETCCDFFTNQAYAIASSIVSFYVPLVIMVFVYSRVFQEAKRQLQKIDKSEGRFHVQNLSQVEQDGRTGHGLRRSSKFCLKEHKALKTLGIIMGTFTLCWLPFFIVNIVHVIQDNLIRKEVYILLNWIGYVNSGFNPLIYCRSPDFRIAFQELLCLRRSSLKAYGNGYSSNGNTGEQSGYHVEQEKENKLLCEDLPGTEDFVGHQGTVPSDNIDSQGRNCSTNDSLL
# Sequence of Muscarinic acetylcholine receptor M1 (Homo sapiens) (P11229 whole entry, looked up): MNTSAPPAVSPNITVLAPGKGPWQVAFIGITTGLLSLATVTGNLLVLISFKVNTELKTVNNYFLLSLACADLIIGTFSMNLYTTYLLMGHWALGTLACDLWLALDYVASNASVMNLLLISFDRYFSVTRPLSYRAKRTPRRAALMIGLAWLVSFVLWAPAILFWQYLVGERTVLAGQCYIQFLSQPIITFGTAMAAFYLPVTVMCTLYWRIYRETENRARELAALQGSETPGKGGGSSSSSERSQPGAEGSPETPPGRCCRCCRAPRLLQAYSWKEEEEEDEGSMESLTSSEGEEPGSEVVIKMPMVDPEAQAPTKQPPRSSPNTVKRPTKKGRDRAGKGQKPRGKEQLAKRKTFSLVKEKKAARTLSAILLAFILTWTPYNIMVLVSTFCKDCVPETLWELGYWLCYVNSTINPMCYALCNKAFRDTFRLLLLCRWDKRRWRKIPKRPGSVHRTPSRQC
# Sequence of 5-hydroxytryptamine receptor 2A (Homo sapiens) (P28223 whole entry, looked up): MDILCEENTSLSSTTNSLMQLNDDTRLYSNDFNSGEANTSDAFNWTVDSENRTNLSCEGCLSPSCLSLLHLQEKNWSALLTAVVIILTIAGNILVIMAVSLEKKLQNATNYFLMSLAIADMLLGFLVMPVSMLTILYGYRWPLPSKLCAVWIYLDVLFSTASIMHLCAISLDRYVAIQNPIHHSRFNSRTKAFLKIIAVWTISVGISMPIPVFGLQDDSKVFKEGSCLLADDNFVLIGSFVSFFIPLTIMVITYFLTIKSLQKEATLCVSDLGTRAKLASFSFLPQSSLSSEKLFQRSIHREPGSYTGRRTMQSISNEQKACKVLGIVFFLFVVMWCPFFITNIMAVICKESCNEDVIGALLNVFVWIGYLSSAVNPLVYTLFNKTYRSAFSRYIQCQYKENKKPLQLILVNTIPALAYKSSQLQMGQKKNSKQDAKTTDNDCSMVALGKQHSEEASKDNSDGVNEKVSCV
Structure (SMILES),Potency [1],Potency [2],outcome [3],outcome [4],Potency [5],Potency [6],Potency [7],Potency [8],Potency [9],Potency [10],Potency [11],Potency [12],Potency [13],Potency [14],Potency [15],Potency [16],Potency [17],Potency [18],Potency [19],Potency [20]
COc1ccccc1OCC(O)COC(N)=O (configuration not stated),inactive,inactive,inactive,inactive,inactive,inactive,inactive,inactive,inactive,inactive,inactive,inactive,inactive,inactive,inactive,inactive,–,–,–,–
Cc1ccc(CCn2c3c(c4cc(Cl)ccc42)CN(C)CC3)cn1,inactive,inactive,inactive,inactive,inactive,inactive,inactive,inactive,inactive,inactive,–,inactive,inactive,–,inactive,inactive,inactive,inactive,inactive,–
CCc1cc(S(=O)(=O)O)c2cc(C(C)C)cccc1-2,inactive,inactive,inactive,inactive,inactive,inactive,inactive,inactive,inactive,inactive,inactive,inactive,inactive,–,inactive,inactive,inactive,inactive,inactive,inactive
C=CC1CC2C=CC1C2 (configuration not stated),inactive,inactive,inactive,inactive,inactive,inactive,inactive,inactive,inactive,inactive,inactive,inactive,inactive,–,inactive,inactive,inactive,inactive,–,inactive
COCCOC(=O)C1=C(C)NC(C)=C(C(=O)OC/C=C/c2ccccc2)C1c1cccc([N+](=O)[O-])c1 (configuration not stated),inactive,inactive,inactive,inactive,inactive,inactive,inactive,inactive,inactive,inactive,–,inactive,inactive,–,inactive,inactive,inactive,inactive,inactive,inactive
CC(C)=CC(=O)C=C(C)C,inactive,inactive,inactive,inactive,inactive,inactive,inactive,inactive,inactive,inactive,inactive,inactive,inactive,inactive,inactive,–,inactive,inactive,inactive,–
COc1ccc(-c2cc(C(F)F)nn2-c2ccc(S(N)(=O)=O)cc2)cc1F,inactive,inactive,inactive,inactive,inactive,inactive,inactive,inactive,inactive,inactive,–,–,–,–,inactive,–,inactive,inactive,–,–
OC1(c2ccccc2)CCNCC1,inactive,inactive,inactive,inactive,inactive,inactive,inactive,inactive,inactive,inactive,inactive,–,inactive,inactive,inactive,inactive,inactive,–,inactive,inactive
FC(F)(F)C(F)(F)C(F)(F)C(F)(F)CCI,inactive,inactive,inactive,inactive,inactive,inactive,inactive,–,–,inactive,inactive,inactive,inactive,–,inactive,inactive,inactive,inactive,inactive,inactive
C/C=C/C(=O)OCC(C)C,inactive,inactive,inactive,inactive,inactive,inactive,inactive,inactive,inactive,–,inactive,inactive,inactive,–,inactive,inactive,inactive,–,inactive,inactive
CCc1ccc(CC)cc1,inactive,inactive,inactive,inactive,inactive,inactive,inactive,–,inactive,inactive,inactive,inactive,inactive,inactive,–,inactive,inactive,inactive,inactive,inactive
CC(C)(C)c1cc(CCC(=O)NN)cc(C(C)(C)C)c1O,inactive,inactive,inactive,inactive,inactive,inactive,inactive,inactive,inactive,–,inactive,–,–,–,inactive,–,–,inactive,inactive,inactive
Cc1cccc(C)c1OCC(=O)N[C@@H](Cc1ccccc1)[C@@H](O)C[C@H](Cc1ccccc1)NC(=O)[C@H](C(C)C)N1CCCNC1=O,inactive,inactive,inactive,inactive,inactive,inactive,inactive,inactive,inactive,–,–,–,inactive,–,inactive,inactive,–,inactive,inactive,inactive
Cc1cnc(NS(=O)(=O)c2ccc(N)cc2)nc1,inactive,inactive,inactive,inactive,inactive,inactive,inactive,inactive,–,inactive,inactive,inactive,inactive,–,–,inactive,inactive,–,inactive,inactive
OC1(c2ccc(Cl)c(C(F)(F)F)c2)CCN(CCCC(c2ccc(F)cc2)c2ccc(F)cc2)CC1,6.68 µM (active),inactive,inactive,inactive,inactive,inactive,inactive,inactive,11.2 µM (active),–,–,–,26.6 µM (active),–,inactive,0.119 µM (active),inactive,–,–,–
CC(C)=NNC(N)=S,30.6 µM (active),15.4 µM (active),inactive,inactive,inactive,inactive,inactive,–,–,inactive,–,inactive,inactive,inactive,inactive,inactive,inactive,inactive,inactive,inactive
CN(C)CCc1c[nH]c2ccc(C[C@H]3COC(=O)N3)cc12,inactive,inactive,inactive,inactive,inactive,inactive,inactive,–,inactive,inactive,inactive,inactive,inactive,inactive,inactive,–,8.49 µM (active),inactive,inactive,–
CC(C)(C)NCC(O)COc1cccc2c1CCC(=O)N2 (configuration not stated),inactive,inactive,inactive,inactive,inactive,inactive,inactive,inactive,–,inactive,inactive,inactive,–,–,–,inactive,inactive,inactive,–,–
CC(=O)OC(C)=O,inactive,inactive,inactive,inactive,inactive,inactive,inactive,inactive,–,inactive,inactive,inactive,inactive,–,inactive,inactive,inactive,–,inactive,inactive
CN1CCCCC1CCN1c2ccccc2Sc2ccc(S(C)=O)cc21 (configuration not stated),inactive,inactive,inactive,inactive,inactive,inactive,inactive,inactive,–,–,inactive,inactive,inactive,inactive,inactive,1.88 µM (active),inactive,0.0103 µM (active),inactive,–
O=S1OCCO1,inactive,inactive,inactive,inactive,inactive,inactive,inactive,inactive,–,inactive,inactive,inactive,inactive,–,inactive,inactive,inactive,–,inactive,inactive
C[C@]1(Cn2ccnn2)[C@H](C(=O)O)N2C(=O)C[C@H]2S1(=O)=O,inactive,inactive,inactive,inactive,inactive,inactive,–,inactive,inactive,inactive,inactive,1.88 µM (active),inactive,inactive,inactive,inactive,–,–,–,–
O=C(CCCCC(=O)Nc1c(I)cc(I)c(C(=O)O)c1I)Nc1c(I)cc(I)c(C(=O)O)c1I,inactive,inactive,inactive,inactive,inactive,inactive,inactive,inactive,inactive,–,inactive,–,inactive,–,inactive,inactive,inactive,inactive,inactive,inactive
C=CC(=O)OCCCl,inactive,inactive,inactive,inactive,inactive,inactive,inactive,–,inactive,inactive,inactive,inactive,–,–,inactive,inactive,inactive,inactive,inactive,inactive
Cc1ccc(S)cc1,inactive,24.3 µM (active),inactive,inactive,inactive,inactive,inactive,inactive,–,inactive,–,–,inactive,inactive,inactive,inactive,inactive,inactive,inactive,42.1 µM (active)
CCCCCCCCCCCBr,inactive,inactive,inactive,inactive,inactive,inactive,inactive,–,–,inactive,inactive,inactive,inactive,–,–,inactive,inactive,inactive,inactive,inactive
COc1ccc(C2C(=O)c3ccccc3C2=O)cc1,inactive,inactive,inactive,inactive,inactive,inactive,inactive,–,inactive,inactive,inactive,inactive,inactive,–,–,inactive,–,–,–,–
CC(COc1ccccc1)NC(C)C(O)c1ccc(O)cc1 (configuration not stated),inactive,inactive,inactive,inactive,inactive,inactive,inactive,inactive,–,inactive,inactive,inactive,inactive,–,–,23.7 µM (active),inactive,inactive,inactive,–

# Source: PubChem BioAssay (Tox21)
